Compounds without any hit were thinned out: in the full panel of roughly 83,000, 20% have a hit.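 Note: values are percent growth. 100 is the growth of untreated cells, values between 100 and 0 indicate rising inhibition; between -100 and 0 indicates cell death.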 Active and inactive are the calls of the source. Rule for the calls: active = growth percent below 10; inactive = the rest.

The subject of this test is MDA-MB-468 breast. Kind of test: NCI-60 one-dose screen, 48 h (100 = growth as untreated, 0 = no growth, -100 = all killed). The settings on record: 10 µM unless noted.
On to `CC(=O)OC1C=CC(OC(C)=O)O1` (stereo not given), for which the growth was 101% (inactive).

`CC1(C)CC(=O)c2cc3c(N)c(C(=O)Nc4ccc(Cl)cc4)sc3nc2C1`: the growth was 110% (inactive).

As to `O=C(Nc1ccc(Br)cc1)Nc1nc2ccc([N+](=O)[O-])cc2s1`, the growth was -29% (active).

In the case of `O=C(N/N=C/c1cc2ccccc2nc1Cl)c1cc(-c2nc3ccccc3[nH]2)nc2ccccc12`, the growth is 98.5% (inactive).

In the case of `O=C(Nc1cccc(Cl)c1)Nc1cccc(Cn2c(=O)[nH]c3ccc(Oc4ncccn4)cc3c2=O)c1`, the growth was -0.625% (active).

`COc1cc(C(=O)N(C(C)C)C2CCCCC2)cc(OC)c1OC`: the growth is 89.8% (inactive).

Take `CCOC(=O)c1cnc2cc(Cl)c(F)cc2c1Nc1cccc(NS(C)(=O)=O)c1`: the growth was 87.6% (inactive).

For `COc1ccc(C(Cn2ccnc2)Sc2ccc(Cl)c(Cl)c2)cc1` (stereo not given), the growth was 63% (inactive).

Turning to `CCCC[P+](c1ccccc1)(c1ccccc1)c1ccccc1`, the growth is -6.92% (active).

For the compound `C/C(=C(/c1ccccc1)c1ccc(N2C(=O)c3cccc4c(NCc5ccccc5)ccc(c34)C2=O)cc1)c1ccccc1`, the growth is 116% (inactive).

`O=C(O)C(c1ccccc1)C(O)c1ccccc1` (stereo not given): the growth is 101% (inactive).

Take `C=CC(=O)Nc1cc2c(Nc3ccc(F)c(Cl)c3)ncnc2cc1OCCCN1CCOCC1`: the growth was -31.5% (active).

On to `C=C1C(=O)O[C@H]2[C@H]1CCC(/C=N/c1ncc(Br)cc1N)=C\CC[C@@]1(C)O[C@@H]21`, for which the growth is -51% (active).

`COC(=O)[C@]1(C(C)C)N[C@H](c2cn(-c3ccccc3)nc2-c2ccccc2)[C@@H]2C(=O)N(c3ccc(Cl)cc3)C(=O)[C@@H]21`: the growth was 119% (inactive).

On to `C=CCn1c(SCC(=O)Nc2cccc(C(=O)/C=C/c3ccc(Cl)cc3)c2)nc2ccccc2c1=O`, for which the growth was 107% (inactive).

Take `CS(=O)(=O)CCNCc1ccc(-c2ccc3ncnc(Nc4ccc(OCc5cccc(F)c5)c(Cl)c4)c3c2)o1`: the growth is -56.5% (active).

In the case of `COc1cc2c3c(n([C@H]4CCOC4)c(=O)c2cc1OC)-c1cc2c(cc1C3=O)OCO2`, the growth was 31.3% (inactive).

Consider `CC(=O)Oc1cccc(OC(C)=O)c1OC(C)=O`, for which the growth is 97.6% (inactive).

Take `O=[N+]([O-])c1cc[n+]([O-])cc1`: the growth is 98.1% (inactive).

Consider `CCO/C=N/C1=C(C#N)C(c2ccc(F)cc2)c2sc3c(C)cccc3c2O1` (stereo not given), for which the growth is 6% (active).

As to `O=C(NC(Cc1cn(Cc2ccccc2)cn1)C(=O)O)OCC1c2ccccc2-c2ccccc21` (stereo not given), the growth was 107% (inactive).

As to `O=C(/C=C\c1ccnc2ccccc12)c1ccc([N+](=O)[O-])cc1`, the growth was 57.5% (inactive).

As for `COc1cc2nc(Cl)nc(Nc3ccc(S(=O)(=O)Nc4nccs4)cc3)c2cc1OC`, the growth was 102% (inactive).

Regarding `Cc1c(C(=O)N[C@@H](Cc2ccccc2)C(=O)C(=O)NCCc2ccccc2)[nH]c2ccccc2c1=O`, the growth was 110% (inactive).

Turning to `NCCNC(=O)c1cccc(COc2ccccc2NC(=O)c2cc(Br)c(Br)[nH]2)c1`, the growth is 85.1% (inactive).

For `CN(C)c1ccc(/C=C\C2=[N+](C)c3ccccc3C2(C)C)cc1`, the growth is 11% (inactive).

Take `Clc1ccc(Nc2ncc(Cc3cccc(Cl)c3Cl)s2)cc1`: the growth is 99.4% (inactive).

As for `COc1ccc2c(c1)c(-c1nc(-c3cn(C)c4ncccc34)cs1)cn2CCN`, the growth is 16.1% (inactive).

`NC(=Nc1ccc(N)cc1)C(N)=Nc1ccc(N)cc1`: the growth is 94.3% (inactive).

For the compound `O=[N+]([O-])c1ccc2[nH]c(=S)n(/C=C(/c3ccc(Cl)cc3Cl)S(=O)(=O)Cc3ccc(Cl)cc3Cl)c2c1`, the growth is 111% (inactive).

Regarding `N#Cc1c(NC(=O)c2ccc(F)c(Cl)c2)sc2c1CCC(=O)C2`, the growth is -20% (active).

In the case of `CCN(CC)c1ccc(CN(CC(=O)c2ccc(Cl)c(Cl)c2)Cc2ccccc2)cc1`, the growth is 91.9% (inactive).

Turning to `C=C1C(=O)O[C@H]2[C@H]1CC/C(COC(=O)/C=C\C(=O)NCc1ccc(Cn3c(=O)sn(-c4ccccc4)c3=O)cc1)=C\CC[C@@]1(C)O[C@@H]21`, the growth was 30.5% (inactive).

On to `CS(=O)(=O)c1ccc2c(c1)c1c(n2C(=O)c2ccc(Cl)cc2)CCCC1`, for which the growth is 27.7% (inactive).

Turning to `O=C1NC(=O)C(Cc2ccc(OCc3ccc(-c4cc(F)c(F)c(F)c4)cc3)cc2)S1` (stereo not given), the growth was 53.4% (inactive).

With `CC(=O)OC[C@]12CC[C@@H](c3cn(Cc4ccc(Cn5cc([C@@H]6CC[C@]7(COC(C)=O)CC[C@]8(C)[C@H](CC[C@@H]9[C@@]%10(C)CC[C@H](OC(C)=O)C(C)(C)[C@@H]%10CC[C@]98C)[C@@H]67)nn5)cc4)nn3)[C@@H]1[C@H]1CC[C@@H]3[C@@]4(C)CC[C@H](OC(C)=O)C(C)(C)[C@@H]4CC[C@@]3(C)[C@]1(C)CC2`, the growth was 102% (inactive).

As to `CC1(C)OC(=O)C(c2ccsc2)C(=O)O1`, the growth was 114% (inactive).

For `N#C/C(=C\c1ccc(-c2cccc(Cl)c2)o1)C(=O)Nc1ncc(Cc2ccc(Cl)cc2)s1`, the growth is 47% (inactive).

As to `O=C(/C(=C/c1ccccc1)CBr)c1ccccc1`, the growth is -10% (active).

Turning to `COc1ccc(/C=C2\SC(=Nc3cc(C)on3)NC2=O)cc1`, the growth is 95.6% (inactive).

(Values after PubChem BioAssay (NCI).)
